Where “and” joins values, the source holds several entries; their conditions need not be identical. Equal entries are not always repeated. About 2,000 (36%) of roughly 5,500 compounds were called active. Another 18% or so got no clear call; they are omitted. Cut-off read from the data, not from the text of the source: active = normalized growth mostly below about 0.91 (no sharp cut-off); inconclusive = no clear call, values can overlap the other calls; inactive = mostly above about 0.92. This is one part of the list.
Test: chemical genetic growth profiling, strain panel (AID 1159580);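 note: tested at 20 µM; growth read once vehicle control cultures reached saturation at 30 °C; 1 = growth at the plate median or of vehicle wells; lower values mean less growth of the strain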
Settings: S. cerevisiae deletion strains, growth OD

Measured: normalized growth

O=C(Cn1ccnc1[N+](=O)[O-])NCCO
inactive: locus YAL013W, strain DEP1, hits give low values 0.996 | locus YAL021C, strain ccr4, hits give low values 1.02 | locus YAL026C, strain drs2, hits give low values 1.02 | locus YAL030W, strain snc1, hits give low values 1.01 | locus YBL061C, strain skt5, hits give low values 1.03 | locus YBR009C, strain hhf1, hits give low values 1.02 | locus YBR021W, strain FUR4, hits give low values 1.03 | locus YBR023C, strain chs3, hits give low values 1.02 | locus YBR171W, strain sec66, hits give low values 1.04 | locus YBR229C, strain ROT2, hits give low values 1.01 | locus YBR231C, strain swc5, hits give low values 1 | locus YBR279W, strain paf1, hits give low values 1 | locus YCL011C, strain gbp2, hits give low values 1.01 | locus YCL016C, strain dcc1, hits give low values 1.02 | locus YCL029C, strain bik1, hits give low values 1.02 | locus YCL061C, strain MRC1, hits give low values 1.01 | locus YCL069W, strain vba3, hits give low values 1.01 | locus YCR088W, strain abp1, hits give low values 1.01 | locus YDL005C, strain med2, hits give low values 1.02 | locus YDL035C, strain GPR1, hits give low values 1.02 | locus YDL040C, strain nat1, hits give low values 1.01 | locus YDL074C, strain BRE1, hits give low values 0.99 | locus YDL101C, strain DUN1, hits give low values 1 | locus YDL134C, strain PPH21, hits give low values 0.996 | locus YDL185W, strain tfp1, hits give low values 0.999 | locus YDL192W, strain arf1, hits give low values 1.01 | locus YDR001C, strain nth1, hits give low values 1.01 | locus YDR069C, strain doa4, hits give low values 1.02 | locus YDR101C, strain arx1, hits give low values 1.01 | locus YDR137W, strain rgp1, hits give low values 1.05 | locus YDR150W, strain NUM1, hits give low values 0.998 | locus YDR159W, strain sac3, hits give low values 1.02 | locus YDR162C, strain NBP2, hits give low values 0.985 | locus YDR195W, strain ref2 1.02 | locus YDR297W, strain sur2, hits give low values 1.01 | locus YDR318W, strain mcm21, hits give low values 1.03 | locus YDR334W, strain swr1, hits give low values 1.01 | locus YDR335W, strain msn5, hits give low values 1.01 | locus YDR388W, hits give low values 1.01 | locus YDR392W, strain spt3, hits give low values 1.03 | locus YDR502C, strain sam2, hits give low values 0.988 | locus YEL003W, strain gim4, hits give low values 1 | locus YEL037C, strain rad23, hits give low values 1.02 | locus YEL061C, strain CIN8 (second series), hits give low values 1.01 | locus YEL061C, strain CIN8, hits give low values 1 | locus YER015W, strain faa2, hits give low values 1 | locus YER016W, strain bim1, hits give low values 1.01 | locus YER110C, hits give low values 1 | locus YER111C, strain swi4, hits give low values 1.02 | locus YER155C, strain BEM2 (second series), hits give low values 1.01 | locus YER155C, strain BEM2, hits give low values 1 | locus YER167W, strain BCK2, hits give low values 1.03 | locus YFR010W, strain ubp6, hits give low values 1.02 | locus YGL078C, strain dbp3, hits give low values 0.983 | locus YGL086W, strain mad1, hits give low values 1.03 | locus YGL167C, strain pmr1, hits give low values 1.02 | locus YGL173C, strain kem1, hits give low values 1.01 | locus YGL227W, strain vid30, hits give low values 1.01 | locus YGL240W, strain doc1, hits give low values 1.02 | locus YGL248W, strain PDE1, hits give low values 0.999 | locus YGL253W, strain hxk2, hits give low values 0.982 | locus YGR078C, strain PAC10, hits give low values 0.995 | locus YGR135W, strain pre9, hits give low values 0.988 | locus YGR229C, strain SMI1, hits give low values 0.999 | locus YGR252W, strain gcn5, hits give low values 1.09 | locus YHR013C, strain ard1, hits give low values 1.04 | locus YHR027C, strain rpn1, hits give low values 1.01 | locus YHR030C, strain SLT2, hits give low values 1.01 and 0.984 | locus YHR079C, strain IRE1 (second series), hits give low values 1.01 | locus YHR079C, strain IRE1, hits give low values 0.998 | locus YHR094C, strain hxt1, hits give low values 1.01 | locus YHR129C, strain ARP1, hits give low values 1.01 | locus YHR142W, strain chs7, hits give low values 1.02 | locus YHR200W, strain rpn10, hits give low values 1.01 | locus YIL066C, strain RNR3, hits give low values 1.01 | locus YIL073C, strain SPO22, hits give low values 1.04 | locus YIL125W, strain kgd1, hits give low values 0.997 | locus YIR030C, strain dcg1, hits give low values 1.01 | locus YJL092W, strain hpr5, hits give low values 1.02 | locus YJL095W, strain BCK1 (second series), hits give low values 1.01 | locus YJL095W, strain BCK1, hits give low values 1.01 and 0.995 | locus YJL115W, strain asf1, hits give low values 1.01 | locus YJL129C, strain trk1, hits give low values 1.02 | locus YJL134W, strain LCB3, hits give low values 1.01 | locus YJL154C, strain vps35, hits give low values 1.02 | locus YJL166W, strain qcr8, hits give low values 1.01 | locus YJL168C, strain set2, hits give low values 1.01 | locus YJL187C, strain SWE1 (second series), hits give low values 0.999 | locus YJL187C, strain SWE1, hits give low values 1.01 | locus YJR043C, strain POL32, hits give low values 1.04 | locus YJR066W, strain TOR1, hits give low values 0.972

Reference: PubChem BioAssay AID1159580 (chemical genetic matrix, 2015)
